Laboratory results published in PubChem BioAssay (NCATS).
Results filed as inconclusive are left out. A call without a number means that no potency is given here. The source made the active and inactive calls. Unless noted, the call rests on the fitted dose curve; in most records, active means well fitted curve in the direction sought with a large enough effect; inconclusive means small, poorly fitted or top-dose-only effect, or another doubt; inactive means no such curve, though single readings can be large; an effect the other way counts as inactive or inconclusive.

What was measured:
[1] = target: Cytochrome P450 3A4 (Homo sapiens) (UniProt P08684); assay: qHTS Assay for Inhibitors and Substrates of Cytochrome P450 3A4 (AID 884); further: nearly all actives have a fitted effect of over 50% in size; further: potency means the concentration at half of the fitted maximal effect
Summary of the method: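 Luminescent readout of luciferin produced by CYP3A4 (20 nM) dealkylation of Luciferin-PPXE, 25 uM (its KM). NADPH-driven reaction ran 60 min at RT after 10 min compound preincubation; data scaled to 57 uM ketoconazole as 100% inhibition.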

[2] = target: Cytochrome P450 3A4 (Homo sapiens) (UniProt P08684); assay: qHTS Assay for Activators of Cytochrome P450 3A4 (AID 885); further: nearly all actives have a fitted effect of over 65% in size
Summary of the method: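 Activators are scored by enhanced luminescence from CYP3A4 conversion of luciferin-PPXE (25uM, equal to KM) to luciferin, after 60 min at RT with an NADPH-regenerating system.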

[3] = Confirmation and Secondary Assay for Modulators of Hemoglobin Beta Chain Splicing at IVS2 654 locus (AID 910);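 further: HeLa cells stably carrying EGFP split by mutant beta-globin IVS2-654 intron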
Summary of the method: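 HeLa cells stably expressing EGFP interrupted by β-globin IVS2-654 intron, seeded overnight in Opti-MEM/2% FCS, then treated 2 days at 37 °C. Restored splicing read as total peak GFP intensity per well by laser scanning cytometry (488 nm excitation, 500–520 nm emission); 500 nM antisense PNA as control.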

[4] = Confirmation and Secondary Assay for Modulators of Hemoglobin Beta Chain Splicing at IVS2 705 locus (AID 930);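 further: HeLa cells stably expressing the EGFP-705 splicing reporter; GFP fluorescence per well restored by corrected splicing of the IVS2-705 intron in EGFP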
Summary of the method: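 Assay measures total GFP intensity per well in HeLa EGFP-705 cells after 2 days with compound; mis-splicing normally truncates EGFP, so fluorescence indicates corrected splicing.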

[5] = qHTS Assay for Lipid Storage Modulators (AID 1519; calls by dose curve); conditions: Drosophila S3 cells, BODIPY lipid droplet/cell ratio, laser cytometry, cells loaded with oleic acid; for activity change, negative = inhibition: at 57.5 µM (top of the series)
Summary of the method: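 Cells seeded at 5,000 per well were treated with compounds over a concentration series and loaded with oleic acid (400 uM, as added). Lipid droplet fluorescence (488 nm excitation, 500-530 nm channel) was read by laser-scanning cytometry and normalized to 20 uM Triacsin C.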

[6] = target: DNA dC->dU-editing enzyme APOBEC-3G (Homo sapiens) (UniProt Q9HC16); assay: qHTS for inhibitors of Vif-A3G interactions: Validation (AID 588379)
Summary of the method: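 Yellow fluorescence (Ex 488, Em 500-530) of Vif-coexpressing HeLa A3G-eYFP cells, scanned by Acumen cytometer, reports blocked A3G degradation. Cells plated at 700/well overnight at 37 deg C before compound addition, then a further overnight compound incubation at 37 deg C.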

[7] = target: Cytochrome P450 2D6 (Homo sapiens) (UniProt P10635); assay: Cytochrome P450 family 2 subfamily D member 6 (CYP2D6) small molecule antagonists: luciferase biochemical (cell-free) qHTS assay (AID 1645840; active means well fitted curve in the direction sought with a large enough effect in the repeat runs; an effect the other way counts as inactive or inconclusive; further: nearly all actives have a fitted effect of over 55% in size)
Summary of the method: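 P450-Glo CYP2D6 system: proluciferin substrate converted by enzyme to luciferin, read by luminescence proportional to activity. Enzyme-substrate mix with compound 10 min at room temperature, then NADPH regeneration 1 h before detection reagent.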

[8] = target: Ubiquitin carboxyl-terminal hydrolase 1 (Homo sapiens) (UniProt O94782); assay: Inhibitors of USP1/UAF1: Pilot qHTS (AID 504865);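 further: rhodamine fluorescence freed from ubiquitin-rhodamine substrate followed over time; top concentration of the series differs between compounds; nearly all actives have a fitted effect of over 35% in size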
Summary of the method: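 Deubiquitinase activity followed as kinetic rhodamine fluorescence release from 150 nM Ub-Rho. 1 nM USP1/UAF1 with compound, after 15 min room-temperature preincubation, in HEPES pH 7.8 buffer containing TCEP, EDTA, BSA and Tween-20.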

[9] = measured here: cell count channel max response
[10] = measured here: lipid channel max response

Cytochrome P450 3A4 (Homo sapiens), sequence (P08684 whole entry, looked up): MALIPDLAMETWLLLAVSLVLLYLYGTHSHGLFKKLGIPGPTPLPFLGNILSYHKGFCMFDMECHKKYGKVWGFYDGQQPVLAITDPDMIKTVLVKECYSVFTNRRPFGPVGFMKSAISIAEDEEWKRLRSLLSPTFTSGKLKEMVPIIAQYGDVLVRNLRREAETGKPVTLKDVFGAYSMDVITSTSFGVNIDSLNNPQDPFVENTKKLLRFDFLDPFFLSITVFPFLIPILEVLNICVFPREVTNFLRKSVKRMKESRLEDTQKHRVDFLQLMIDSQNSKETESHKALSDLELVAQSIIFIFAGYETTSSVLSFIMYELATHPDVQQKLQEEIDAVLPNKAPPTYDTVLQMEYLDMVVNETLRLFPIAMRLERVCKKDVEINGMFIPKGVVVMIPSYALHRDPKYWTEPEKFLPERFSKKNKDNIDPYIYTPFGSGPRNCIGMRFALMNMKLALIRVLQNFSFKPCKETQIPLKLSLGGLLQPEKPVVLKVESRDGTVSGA
Cytochrome P450 2D6 (Homo sapiens), sequence (P10635 whole entry, looked up): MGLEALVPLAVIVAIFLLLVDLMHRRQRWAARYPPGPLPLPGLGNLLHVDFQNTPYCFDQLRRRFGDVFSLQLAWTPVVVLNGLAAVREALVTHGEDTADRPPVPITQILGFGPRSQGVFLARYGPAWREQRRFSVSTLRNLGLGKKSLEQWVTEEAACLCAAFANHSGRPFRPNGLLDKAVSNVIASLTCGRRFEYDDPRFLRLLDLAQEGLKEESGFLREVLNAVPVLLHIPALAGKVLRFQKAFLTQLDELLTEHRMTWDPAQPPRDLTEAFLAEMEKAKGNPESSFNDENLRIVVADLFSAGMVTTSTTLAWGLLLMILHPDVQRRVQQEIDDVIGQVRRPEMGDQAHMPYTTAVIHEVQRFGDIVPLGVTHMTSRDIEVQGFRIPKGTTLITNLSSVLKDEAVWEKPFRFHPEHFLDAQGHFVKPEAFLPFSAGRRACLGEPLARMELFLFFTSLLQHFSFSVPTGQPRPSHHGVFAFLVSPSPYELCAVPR
Ubiquitin carboxyl-terminal hydrolase 1 (Homo sapiens), sequence (O94782 whole entry, looked up): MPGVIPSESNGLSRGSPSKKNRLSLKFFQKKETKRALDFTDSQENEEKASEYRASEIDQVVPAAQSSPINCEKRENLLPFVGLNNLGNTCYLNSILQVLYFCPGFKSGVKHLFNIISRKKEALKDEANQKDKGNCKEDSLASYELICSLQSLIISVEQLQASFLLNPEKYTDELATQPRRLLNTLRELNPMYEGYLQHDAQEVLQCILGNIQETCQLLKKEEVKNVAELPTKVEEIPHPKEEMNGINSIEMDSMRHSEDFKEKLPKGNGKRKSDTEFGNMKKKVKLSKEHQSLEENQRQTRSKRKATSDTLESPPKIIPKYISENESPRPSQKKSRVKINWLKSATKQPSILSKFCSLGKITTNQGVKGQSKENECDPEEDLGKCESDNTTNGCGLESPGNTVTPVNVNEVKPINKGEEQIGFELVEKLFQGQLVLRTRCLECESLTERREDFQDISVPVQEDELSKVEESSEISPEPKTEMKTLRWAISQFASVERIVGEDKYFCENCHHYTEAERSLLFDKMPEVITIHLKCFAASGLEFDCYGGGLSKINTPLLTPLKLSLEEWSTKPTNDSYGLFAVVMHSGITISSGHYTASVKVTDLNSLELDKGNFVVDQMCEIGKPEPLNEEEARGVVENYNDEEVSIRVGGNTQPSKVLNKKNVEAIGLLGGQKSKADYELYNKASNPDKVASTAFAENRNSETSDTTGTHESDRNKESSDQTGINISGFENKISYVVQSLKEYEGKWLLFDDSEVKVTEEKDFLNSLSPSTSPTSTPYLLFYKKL
DNA dC->dU-editing enzyme APOBEC-3G (Homo sapiens), sequence (Q9HC16 whole entry, looked up): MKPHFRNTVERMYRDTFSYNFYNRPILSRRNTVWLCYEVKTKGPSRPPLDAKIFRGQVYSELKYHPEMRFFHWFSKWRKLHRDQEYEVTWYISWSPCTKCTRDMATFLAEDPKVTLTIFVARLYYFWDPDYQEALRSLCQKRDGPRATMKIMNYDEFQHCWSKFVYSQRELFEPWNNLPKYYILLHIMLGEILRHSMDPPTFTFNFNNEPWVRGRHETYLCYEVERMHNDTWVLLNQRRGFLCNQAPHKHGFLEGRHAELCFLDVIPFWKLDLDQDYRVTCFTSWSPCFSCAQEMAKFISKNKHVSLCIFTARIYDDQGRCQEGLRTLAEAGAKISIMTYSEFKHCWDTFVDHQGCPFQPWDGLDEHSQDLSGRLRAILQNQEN

In the case of `C=C1C2CC[C@@]3(C)C(c4ccoc4)OC(=O)C[C@@]13OC1CC(=O)C(C)(C)C(C(OC(C)=O)C(=O)OC)[C@@]12C` (some centres not stated), the Potency [1] is reported as 1000 nM (active), the Potency [2] is reported as “inactive” and the Potency [3] is reported as “inactive”. For the same compound, the Potency [4] was “inactive”, the activity change, negative = inhibition [5] was 1.36% (inactive) and the max response [5, 9] was 4.29%. For the same compound, the max response [5, 10] was 7.56%.
With `CC(=O)N1CC2CC(C1)c1cccc(=O)n1C2` (configuration not stated) the Potency [1] was “inactive”, the activity change, negative = inhibition [5] was -4.96% (inactive) and the max response [5, 9] was -29.2%. The max response [5, 10] was -33.4% and the outcome [6] was “inactive”.
In the case of `CCOC(=O)/C=C/[C@H](C[C@@H]1CCNC1=O)NC(=O)[C@@H](CC(=O)[C@@H](NC(=O)c1cc(C)on1)C(C)C)Cc1ccc(F)cc1`, the Potency [7] is reported as “inactive”.
In the case of `CCCCC/C=C\C/C=C\C/C=C\C/C=C\CCCC(=O)O`, the Potency [2] is reported as “inactive”, the activity change, negative = inhibition [5] is reported as -9.9% (inactive) and the max response [5, 9] is reported as 20.2%. It also gave a max response [5, 10] of 8.84%.
For `COC1C(O)C(OC2CC[C@]3(C=O)C4C(OC(C)=O)C[C@@]5(C)C(C6=CC(=O)OC6)CC[C@]5(O)C4CC[C@]3(O)C2)OC(C)C1OC(C)=O` (some centres not stated), the Potency [1] was “inactive”, the Potency [3] was “inactive” and the activity change, negative = inhibition [5] was 4.28% (inactive). The max response [5, 9] was 10% and the max response [5, 10] was 17.4%.
With `CCC(CO)NC(=O)C1C=C2c3cccc4[nH]cc(c34)CC2N(C)C1` (configuration not stated) the Potency [3] was “inactive”, the Potency [4] was “inactive” and the activity change, negative = inhibition [5] was 10.6% (inactive). It also gave a max response [5, 9] of 3.07% and a max response [5, 10] of 18.5%.
For `CC(=O)Oc1ccc(Cl)c2cccnc12`, the Potency [1] was “inactive”, the Potency [3] was “inactive” and the Potency [4] was “inactive”. The Potency [8] was “inactive” and the Potency [7] was “inactive”.
